Experimental data reported in the supplement of paper PMC7411054.

Assays:
Conditions in all cases: treatment time: 24 h
A549-CANX-COX4 = experiment: phenotypically active (imaging signature differs from DMSO and reproducible) at any of 0.3-9 uM (binary (1 = active, 0 = inactive)); higher = active
Method in brief: (§1)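 Cells from fifteen gene-edited reporter lines (A549, HepG2 and WPMY1) were treated for 24 h at 0.3, 1, 3 or 9 µM and imaged live, four wells per condition. Features were normalised per well to solvent control wells. A condition deviated if ≥3 of 4 wells passed the 95th percentile of control Euclidean distances and was reproducible if its median replicate Pearson correlation beat the 95th percentile of non-replicates; phenotypic activity needed both.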

A549-TP53BP1-CLTA = experiment: as above
Method in brief: as §1

HepG2-ACTB-RAB5A = experiment: as above
Method in brief: as §1

HepG2-CANX-COX4 = experiment: as above
Method in brief: as §1

HepG2-GM130-SQSTM1 [1] = experiment: as above
Method in brief: as §1

HepG2-TP53BP1-CLTA = experiment: as above
Method in brief: as §1

HepG2-TUBA1B-RELA = experiment: as above
Method in brief: as §1

WPMY1-ACTB-RAB5A [2] = experiment: as above
Method in brief: as §1

WPMY1-CANX-COX4 [3] = experiment: as above
Method in brief: as §1

WPMY1-GM130-SQSTM1 [4] = experiment: as above
Method in brief: as §1

WPMY1-TP53BP1-CLTA = experiment: as above
Method in brief: as §1

WPMY1-TUBA1B-RELA [5] = experiment: as above
Method in brief: as §1

HepG2-GM130-SQSTM1 [6] = experiment: lowest phenotypically active concentration; higher = less potent
Method in brief: as §1

WPMY1-ACTB-RAB5A [7] = experiment: as above
Method in brief: as §1

WPMY1-CANX-COX4 [8] = experiment: as above
Method in brief: as §1

WPMY1-GM130-SQSTM1 [9] = experiment: as above
Method in brief: as §1

WPMY1-TUBA1B-RELA [10] = experiment: as above
Method in brief: as §1

Row | SMILES | phenotypically active (A549-CANX-COX4) | phenotypically active (A549-TP53BP1-CLTA) | phenotypically active (HepG2-ACTB-RAB5A) | phenotypically active (HepG2-CANX-COX4) | phenotypically active (HepG2-GM130-SQSTM1 [1]) | phenotypically active (HepG2-TP53BP1-CLTA) | phenotypically active (HepG2-TUBA1B-RELA) | phenotypically active (WPMY1-ACTB-RAB5A [2]) | phenotypically active (WPMY1-CANX-COX4 [3]) | phenotypically active (WPMY1-GM130-SQSTM1 [4]) | phenotypically active (WPMY1-TP53BP1-CLTA) | phenotypically active (WPMY1-TUBA1B-RELA [5]) | lowest phenotypically active concentration (HepG2-GM130-SQSTM1 [6]) [µM] | lowest phenotypically active concentration (WPMY1-ACTB-RAB5A [7]) [µM] | lowest phenotypically active concentration (WPMY1-CANX-COX4 [8]) [µM] | lowest phenotypically active concentration (WPMY1-GM130-SQSTM1 [9]) [µM] | lowest phenotypically active concentration (WPMY1-TUBA1B-RELA [10]) [µM]
1 | CC(C)NCC(O)COc1cccc2ccccc12 (configuration not stated) [propranolol] | 0 (inactive) | 0 (inactive) | 0 (inactive) | 0 (inactive) | 0 (inactive) | 0 (inactive) | 0 (inactive) | 0 (inactive) | 0 (inactive) | 0 (inactive) | 0 (inactive) | 0 (inactive) |  |  |  |  | 
2 | Oc1ccc(Nc2nc(-c3ccc(Cl)cc3)cs2)cc1 | 1 (active) | 1 (active) | 0 (inactive) | 1 (active) | 1 (active) | 0 (inactive) | 0 (inactive) | 1 (active) | 1 (active) | 1 (active) | 1 (active) | 1 (active) | 9 | 3 | 3 | 3 | 9
3 | CC(C)CCN1c2nc(Nc3cc(F)c(O)c(F)c3)ncc2N(C)C(=O)C1C (configuration not stated) | 0 (inactive) | 1 (active) | 1 (active) | 1 (active) | 1 (active) | 1 (active) | 1 (active) | 1 (active) | 1 (active) | 1 (active) | 1 (active) | 1 (active) | 1 | 3 | 3 | ≤ 0.3 | 3
4 | O=c1cc(-c2ccc(O)cc2)oc2c(C3O[C@H](CO)[C@@H](O)[C@H](O)[C@H]3O)c(O)cc(O)c12 (some centres not stated) [Vitexin] | 0 (inactive) | 0 (inactive) | 0 (inactive) | 0 (inactive) | 0 (inactive) | 0 (inactive) | 0 (inactive) | 0 (inactive) | 0 (inactive) | 0 (inactive) | 0 (inactive) | 0 (inactive) |  |  |  |  | 
5 | COc1cc2c(NC3CCN(C(C)C)CC3)nc(C3CCCCC3)nc2cc1OCCCN1CCCC1 | 1 (active) | 1 (active) | 1 (active) | 1 (active) | 1 (active) | 1 (active) | 1 (active) | 1 (active) | 1 (active) | 1 (active) | 1 (active) | 1 (active) | 1 | 1 | 1 | ≤ 0.3 | 1
6 | CC(CCc1ccccc1)NCC(O)c1ccc(O)c(C(N)=O)c1 (configuration not stated) [labetalol] | 0 (inactive) | 0 (inactive) | 0 (inactive) | 0 (inactive) | 0 (inactive) | 0 (inactive) | 0 (inactive) | 0 (inactive) | 0 (inactive) | 0 (inactive) | 0 (inactive) | 0 (inactive) |  |  |  |  | 
